Results filed as inconclusive are left out. Entries that show only a call come without a potency. The source made the active and inactive calls. Unless noted, the call rests on the fitted dose curve; in most records, active means well fitted curve in the direction sought with a large enough effect; inconclusive means small, poorly fitted or top-dose-only effect, or another doubt; inactive means no such curve, though single readings can be large; an effect the other way counts as inactive or inconclusive.
Tests used:
[1] = Primary qHTS for inhibitors of SARS-S pseudo-typed particle cell entry (AID 1479145; calls by dose curve; further: nearly all actives have a fitted effect of over 45% in size); settings: outcome: dose series up to 57.1 µM unless noted
[2] = Primary qHTS for Huh7 cytotoxicity: counterscreen for inhibitors of MERS-S pseudotyped particle cell entry (AID 1479147; calls by dose curve); settings: outcome: dose series up to 57.1 µM unless noted
[3] = Primary qHTS for inhibitors of MERS-S pseudo-typed particle cell entry (AID 1479149; calls by dose curve; further: nearly all actives have a fitted effect of over 60% in size); settings: outcome: dose series up to 57.1 µM unless noted
[4] = Primary qHTS for Vero E6 cytotoxicity: counterscreen for inhibitors of SARS-S pseudo-typed particle cell entry (AID 1479150; calls by dose curve)
[5] = Validation qHTS assay for inhibitors of Activation Induced Cytidine Deaminase (AID): UDG Counterscreen signal (AID 1347427); further: potency means the concentration at half of the fitted maximal effect
In short: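 Counterscreen read of UDG activity (2 U/mL, 4/3x) in the FRET deamination format with AID (1 uM, 4/3x), DJC20/DJC23 substrates (250 nM, 4x), 4 h at room temperature. NaOH stop, fluorescence at 560 ex/665 em.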

[6] = target: Single-stranded DNA cytosine deaminase (Homo sapiens) (UniProt Q9GZX7); assay: Validation qHTS assay for inhibitors of Activation Induced Cytidine Deaminase (AID): AID signal (AID 1347429)
In short: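 Fluorescence at 540 nm excitation and 590 nm emission reports ssDNA cytosine deamination by AID, with UDG in the same well. Compound-treated reactions ran 4 hr at room temperature with DJC20/DJC23 substrate, followed by 30 min NaOH treatment.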

Single-stranded DNA cytosine deaminase (Homo sapiens), sequence (Q9GZX7 whole entry, looked up): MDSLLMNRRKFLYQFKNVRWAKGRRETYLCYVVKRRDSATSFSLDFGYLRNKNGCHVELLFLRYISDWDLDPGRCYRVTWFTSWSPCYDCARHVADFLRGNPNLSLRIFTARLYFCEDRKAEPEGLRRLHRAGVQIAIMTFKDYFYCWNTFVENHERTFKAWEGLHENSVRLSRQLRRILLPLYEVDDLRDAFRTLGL

Question: With `O=[N+]([O-])c1cc(I)c(O)c(I)c1` as the molecule, how does the outcome [1] read?
Answer: Its outcome is “inactive”.

Question: And the outcome [2]?
Answer: Its outcome is “inactive”.

Question: And the outcome [3]?
Answer: The outcome was “inactive”.

Question: What about the Potency [4] of the same molecule?
Answer: Its Potency is “inactive”.

Question: With `CN(N=O)c1cc(O)ccc1O` as the molecule, how does the Potency [5] read?
Answer: Its Potency is “inactive”.

Question: And the Potency [6]?
Answer: Its Potency is “inactive”.

Question: With `CC(C)(C)c1cc(C=C(C#N)C#N)cc(C(C)(C)C)c1O` as the molecule, how does the Potency [5] read?
Answer: The Potency was 70.8 µM (active).

Question: And the Potency [6]?
Answer: Its Potency is “inactive”.

Question: With `CC(C)CCON=O` as the molecule, how does the outcome [1] read?
Answer: The outcome was “inactive”.

Question: What about the outcome [2] of the same molecule?
Answer: The outcome was “inactive”.

Question: And the outcome [3]?
Answer: The outcome was “inactive”.

Question: What about the Potency [4] of the same molecule?
Answer: The Potency was “inactive”.

Question: For `CCCn1c(C)c(C(=O)c2ccc3ccccc3c2)c2ccccc21`, which Potency [5] is on record?
Answer: The Potency was “inactive”.

Question: What about the Potency [6] of the same molecule?
Answer: Its Potency is “inactive”.

Question: With `O=C(NCNC(=O)NC1C(=O)NC(=O)N1CO)NC1C(=O)NC(=O)N1CO` (stereo not drawn) as the molecule, how does the outcome [1] read?
Answer: Its outcome is “inactive”.

Question: And the outcome [2]?
Answer: The outcome was “inactive”.

Question: And the outcome [3]?
Answer: Its outcome is “inactive”.

Question: What about the Potency [4] of the same molecule?
Answer: Its Potency is “inactive”.

Question: What does the source list for `COc1ccc2c(c1)/C(=C/c1cnc[nH]1)C(=O)N2`?
Answer: Potency [5]: inactive; Potency [6]: inactive

Question: With `C=CCN1CC[C@]23c4c5ccc(O)c4O[C@@H]2/C(=N/N=C2\CC[C@@]4(O)C6Cc7ccc(O)c8c7[C@@]4(CCN6CC=C)[C@@H]2O8)CC[C@@]3(O)C1C5` as the molecule, how does the Potency [5] read?
Answer: The Potency was “inactive”.

Question: And the Potency [6]?
Answer: The Potency was “inactive”.

Question: For `CCN(CCCl)Cc1ccccc1Br`, which Potency [5] is on record?
Answer: Its Potency is “inactive”.

Question: And the Potency [6]?
Answer: The Potency was “inactive”.

Question: Which results are given for `CN1CCc2cc(O)cc3c2[C@H]1Cc1ccc(O)c(O)c1-3`?
Answer: Potency [5]: inactive; Potency [6]: inactive

Question: Which Potency [5] does the source give for `N[C@@H](CCl)C(=O)O` here?
Answer: Its Potency is “inactive”.

Question: What about the Potency [6] of the same molecule?
Answer: Its Potency is “inactive”.

Question: Which outcome [1] does the source give for `C[N+]1(C)CCCCC1COC(=O)C(O)(c1ccccc1)c1ccccc1` (stereo not drawn) here?
Answer: The outcome was “inactive”.

Question: What about the outcome [2] of the same molecule?
Answer: The outcome was “inactive”.

Question: What about the outcome [3] of the same molecule?
Answer: The outcome was “inactive”.

Question: What about the Potency [4] of the same molecule?
Answer: Its Potency is “inactive”.

Question: For `COc1ccc2c(c1)[C@@]13CCCC[C@H]1[C@@H](C2)NCC3`, which Potency [5] is on record?
Answer: The Potency was “inactive”.

Question: And the Potency [6]?
Answer: The Potency was “inactive”.

Question: For `C[C@@H]1[C@@H]2Cc3ccc(O)cc3[C@@]1(C)CCN2CC1CC1`, which Potency [5] is on record?
Answer: The Potency was “inactive”.

Question: What about the Potency [6] of the same molecule?
Answer: The Potency was “inactive”.

Question: With `COc1cc(CC(C)N)c(OC)cc1I` (stereo not drawn) as the molecule, how does the Potency [5] read?
Answer: Its Potency is “inactive”.

Question: What about the Potency [6] of the same molecule?
Answer: Its Potency is “inactive”.

Question: Which results are given for `O=c1[nH]cc(N(CCCl)CCCl)c(=O)[nH]1`?
Answer: outcome [1]: inactive [at 114 µM]; outcome [2]: inactive [at 114 µM]; outcome [3]: inactive [at 114 µM]; Potency [4]: inactive

Question: What does the source list for `C[C@@H]1O[C@H](C[N+](C)(C)C)CS1`?
Answer: Potency [5]: inactive; Potency [6]: inactive

Question: Which Potency [5] does the source give for `C[Se]C[C@H](N)C(=O)O` here?
Answer: The Potency was “inactive”.

Question: What about the Potency [6] of the same molecule?
Answer: Its Potency is “inactive”.

Question: With `CC(C)[C@@]1(NC(=O)[C@@H]2C[C@@H]3c4cccc5[nH]cc(c45)C[C@H]3N(C)C2)O[C@@]2(O)[C@@H]3CCCN3C(=O)[C@H](Cc3ccccc3)N2C1=O` as the molecule, how does the Potency [5] read?
Answer: Its Potency is “inactive”.

Question: What about the Potency [6] of the same molecule?
Answer: Its Potency is “inactive”.

Question: For `Ic1ccccc1CNC1C2CCN(CC2)C1C(c1ccccc1)c1ccccc1` (stereo not drawn), which Potency [5] is on record?
Answer: Its Potency is “inactive”.

Question: And the Potency [6]?
Answer: The Potency was “inactive”.

Question: Which results are given for `CCC1(CC)C(=O)NC(=O)N(C)C1=O`?
Answer: outcome [2]: inactive; outcome [3]: inactive; Potency [4]: inactive

Reference: PubChem BioAssay (NCATS)
